According to the supplement of paper PMC6555819:

How the values were obtained:
Experiment in all cases: PBM binding z-score (relative to random genomic background probes); higher = stronger binding; sequences stand for … in GC…GCGATTGACAGCGTAGAATGAAGG
[1] = system: PPARg:RXRa DBDmut IVT, anti-RXR (DBD mutation: RXRa K156A/R161A, NR concentration 270 nM, RXRa partner concentration 90 nM)
Outline: (§1)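 On custom Agilent 4×180K arrays, double-stranded probes with 34-nt variable regions carried direct-repeat seeds, single-nucleotide variants, half-site ablations or random human genomic background. Ligand-free nuclear receptor dimers were applied for 1 h, and binding was read with antibodies against each partner (one per run). Binding z-scores come from regression-normalized fluorescence, with the random background probes as reference.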

[2] = system: PPARg:RXRa IVT, anti-PPARg (NR concentration 270 nM, RXRa partner concentration 90 nM)
Outline: as §1

[3] = system: PPARg DBDmut:RXRa IVT, anti-PPARg (DBD mutation: PPARg1 K132A/R137A, NR concentration 270 nM, RXRa partner concentration 90 nM)
Outline: as §1

[4] = system: PPARg DBDmut IVT, anti-PPARg (DBD mutation: PPARg1 K132A/R137A, NR concentration 270 nM)
Outline: as §1

[5] = system: PPARg homodimer (NR concentration 180 nM)
Outline: as §1

[6] = system: PXR:RXRa (NR concentration 270 nM, RXRa partner concentration 90 nM)
Outline: as §1

[7] = system: PXR homodimer (NR concentration 270 nM)
Outline: as §1

[8] = system: RARa:RXR (NR concentration 270 nM, RXRa partner concentration 90 nM)
Outline: as §1

[9] = system: RARa homodimer (NR concentration 270 nM)
Outline: as §1

[10] = system: RARb:RXRa (NR concentration 270 nM, RXRa partner concentration 90 nM)
Outline: as §1

[11] = system: RARb homodimer (NR concentration 270 nM)
Outline: as §1

[12] = system: RARg homodimer (NR concentration 270 nM)
Outline: as §1

[13] = system: RXRa DBDmut IVT, anti-RXR (DBD mutation: RXRa K156A/R161A, NR concentration 90 nM)
Outline: as §1

[14] = system: RXRa homodimer (NR concentration 180 nM)
Outline: as §1

[15] = system: THRa:RXRa (NR concentration 90 nM, RXRa partner concentration 90 nM)
Outline: as §1

[16] = system: THRa homodimer (NR concentration 90 nM)
Outline: as §1

[17] = system: VDR homodimer (NR concentration 270 nM)
Outline: as §1

[18] = system: RARg:RXRa (NR concentration 270 nM, RXRa partner concentration 90 nM)
Outline: as §1

[19] = system: VDR:RXRa (NR concentration 270 nM, RXRa partner concentration 90 nM)
Outline: as §1

| Sequence | PBM binding z-score [1] | PBM binding z-score [2] | PBM binding z-score [3] | PBM binding z-score [4] | PBM binding z-score [5] | PBM binding z-score [6] | PBM binding z-score [7] | PBM binding z-score [8] | PBM binding z-score [9] | PBM binding z-score [10] | PBM binding z-score [11] | PBM binding z-score [12] | PBM binding z-score [13] | PBM binding z-score [14] | PBM binding z-score [15] | PBM binding z-score [16] | PBM binding z-score [17] | PBM binding z-score [18] | PBM binding z-score [19] |
| --- | --- | --- | --- | --- | --- | --- | --- | --- | --- | --- | --- | --- | --- | --- | --- | --- | --- | --- | --- |
| GCTGCTAGGTCAACTGAAGGTCAGCTAAAGCTCG | 5 | 4.47 | -0.0557 | -1.06 | 5.87 | 4.62 | 0.437 | 6.6 | 2.11 | 4.98 | 5.31 | 7.38 | 1.68 | 4.88 | 4.03 | 1.66 | 1 |  |  |
| TCTGCTGGGTCAACGATGGTCAGCTAATCTGCTA | 3.36 | 3.7 | 1.06 | 0.239 | 0.518 | 1.46 | -1.34 | 2.07 | -1.24 | 3.6 | 2.96 | 4.31 | 0.782 | 2.58 | 2.65 | -0.44 | -0.395 |  |  |
| CCTAGTTGGTCAGGAGGTCACAAACCGGATATGA | 1.35 | 3.19 | 0.681 | -0.00546 | 3.21 | 3.77 | 1.38 | 4.45 | 2.04 | 3.37 | 3.97 | 4.1 | 0.534 | 4.38 | 3.31 | 2.01 | 2.44 |  |  |
| ATCGAAAGGTCGACGAGGAGAGTATACACCGTTT | 0.291 | 1.39 | 1.26 | 0.739 | 1.33 | 2.4 | 0.432 | 3.03 | 0.544 | 3.66 | 2.37 | 3.81 | 1.18 | 3.91 | 2.27 | -0.0264 | 0.681 |  |  |
| GCTGCTAGGTAAGGTTGGTCAGCTAACGGGTACG | 0.515 | 0.0144 | -1.12 | -0.451 | -0.00134 | -0.363 | -0.442 | -0.608 | -0.745 |  | 0.738 | -0.313 | -0.185 | -0.296 | 0.277 | -0.184 | -0.0228 | -0.277 | -0.447 |
| CCTACTGGGCCATTCAGAGGACATTGATCATATG | 4.5 | 3.41 | 0.559 | -0.35 | -0.295 | -0.327 | 0.096 | -0.457 | -0.467 |  | 0.736 | 0.53 | -0.28 | -0.174 | 0.676 | 0.238 | 0.541 | 0.858 |  |
| CCTTACCGGTCAAGGTTATAGCACGGGTGGTACG | -0.499 | 0.825 | -0.737 | -0.375 | 1.58 | 1.16 | 0.299 | 1.3 | 0.889 |  | 2.84 | 3.33 | -0.447 | 1.46 | 1.74 | 0.941 | 0.853 | 2.53 |  |
| ATATGTAGCTTAAGGGTCATTCAGGTTGGTTCGC | 0.343 | 2.21 | 1.55 | 0.663 | 2.61 | 4.83 | 1.67 | 4.2 | 0.894 |  | 3.64 | 2.82 | 1.95 | 4.27 | 3.27 | 1.02 | 4.07 | 3.62 |  |
| ATCTCTAGGTAAAGTTCAGCGAAAGATCGATAGA | 2.11 | 2.5 | 1.45 | 1.53 | 1.49 | 2.29 | 1.48 | 2.06 | 0.708 |  | 2.94 | 2.95 | 1.25 | 1.9 | 1.41 | 0.214 | 1.66 | 2.55 | 1.84 |
| CCTACTGGGCGAAGGTCATTGATCAGTCAAAGCA | 0.342 | 2.33 | -1.21 | -0.935 | 2.36 | 3.04 | 0.36 | 3.75 | -0.327 |  | 3.08 | 2.52 | 0.409 | 2.97 | 2.2 | -0.298 | 1.33 | 3.7 | 2.18 |
| AGTCATAGTTCACTAGGTAACGTAAGATTCAGCT | 1.88 | 3.43 | 1.06 | 0.768 | 1.27 | 1.17 | 0.241 | 1.21 | 0.337 |  | 2.32 | 2.72 | 1.82 | 1.6 | 1.11 | 0.171 | 0.797 | 2.32 |  |
| CGTCAAAGTTCAACTAAGGTAACGTATAGCACGC | 0.646 | 2.49 | 2.35 | 1.51 | 3.82 | 5.78 | 5.22 | 4.65 | 2.34 |  | 4.33 | 6.62 | 4.32 | 4.78 | 5.26 | 1.89 | 4.37 | 5.92 | 4.92 |
| CGTCAAAGTTCAACTAAGTTAACGTAAAGCACGC | 0.764 | 1.89 | 1.94 | 1.78 | 2.97 | 6.14 | 5.97 | 4.09 | 2.57 |  | 4.02 | 6.78 | 4.7 | 5.2 | 4.32 | 0.349 | 3.74 | 5.7 |  |
| TCTGCTAGGTCAGTTGGGCAGCTAACGAGCTGCC | 2.07 | 2.7 | -0.163 | -0.28 | 0.0544 | -0.242 | -1.29 | 0.253 | -1.12 |  | 1.91 | 3.42 | 0.193 | 0.493 | 1.12 | -0.349 | -0.821 | 2.37 | -0.0977 |
| GCTGCAAGGTCAACTGATGGTCAGCTAAAGCTCG | 3.15 | 3.5 | 0.338 | -0.136 | 2.93 | 4.58 | 0.331 | 5.36 | 0.743 |  | 4.71 | 7.04 | 3.75 | 5.7 | 4.18 | 2.31 | 2.53 | 7.17 | 4.66 |
| CGTCCAAGGTCAAAGGTCAGCGAAGAGATGACGG | 4.17 | 6.07 | 0.648 | 0.832 | 4.17 | 7.19 | 1.93 | 8.63 | 2.3 |  | 5.39 | 8.41 | 3.72 | 10.4 | 5.06 | 2.63 | 3.77 | 8.99 |  |
| CCTCGGAGGACAGAAGGTCAGATCTGTCCGCTTT | 0.207 | -0.0702 | -0.934 | -1.55 | 1.35 | 1.65 | -0.42 | 1.98 | 0.321 |  | 3.49 | 3.53 | 0.421 | 2.01 | 2.25 | 0.0201 | 0.21 | 3.26 | 0.977 |
| CCCCGGAGGACAGAAGGTCAGAGCTGTCCGCTTT | -0.634 | -0.0521 | -2.12 | -1.93 | 1.56 | 1.25 | -0.156 | 1.87 | 0.0931 |  | 3.7 | 3.26 | -0.968 | 1.78 | 2.21 | 0.211 | 0.277 | 3.27 | 0.723 |
| AGTCCAAGTTCACTAGGTAACGTAAGATTCAGCT | 2.21 | 3.58 | 1.01 | 0.63 | 0.72 | 2.45 | 2.13 | 1.17 | 0.555 |  | 1.95 | 2.98 | 4.3 | 1.74 | 1.54 | 0.381 | 4.4 | 2.53 | 3.46 |
| ACTAGTTGCTCAGCTGAGGTCACACACAATTCGG | 0.944 | 1.76 | 0.496 | 1.18 | 1.91 | 4.3 | 1.44 | 4.26 | 0.561 |  | 3.77 | 2.72 | 1.09 | 3.6 | 4.23 | 4.94 | 3.14 | 3.37 | 3.65 |
| CATACCGGGTCAGCTAGGCCAGAGTAGGGACGGC | 1.21 | 2.82 | 0.167 | 0.0787 | 0.359 | 1.05 | -0.232 | 1.76 | -0.125 |  | 2.34 | 3.83 | -0.0713 | 3 | 2.53 | 0.906 | 0.395 | 3.47 |  |
| CGTCGGAGGACAACAGGAGGTCAGAGCTGCCAGA | 0.202 | 0.616 | -1.5 | -1.4 | 2.42 | 2.5 | 0.93 | 2.58 | 0.114 |  | 3.63 | 3.69 | 0.531 | 2.26 | 2.98 | 1.12 | 1.79 | 3.83 | 2.05 |
| CGTCTAAGGTCAGCAGGTCAGTGAAAGCGACGTG | 3.72 | 3.7 | 0.756 | 0.144 | 5.12 | 4.16 | 0.612 | 5.94 | 2.05 |  | 5.24 | 7.53 | 3.01 | 6.01 | 4.47 | 3.96 | 1.86 | 6.82 | 4.3 |
| ACAGACAGGTGAGTGAAGGTCACTCAGCTGGACG | 0.842 | 2.27 | 0.253 | 0.153 | 1.49 | 3.66 | 0.106 | 2.82 | 0.0123 |  | 3.64 | 3.72 | -0.197 | 2.89 | 3.41 | 0.198 | 0.819 | 3.32 |  |
| ATCGAATGGTCGAAGGTGAGTATACCCACCCGAA | -0.883 | 0.182 | 0.483 | 0.223 | 0.138 | -0.0379 | -0.408 | 0.334 | 0.141 |  | 0.0928 | 0.497 | -0.884 | 0.585 | 0.0175 | -0.459 | -0.194 | 0.392 |  |
| CGTGCAAGGTCAGAGAGGTCAGTGAATGCCGAGT | 2.79 | 3.68 | 0.231 | -0.338 | 2.85 | 6.05 | 11.2 | 5.42 | 0.698 |  | 5.37 | 7.25 | 3.07 | 5.82 | 4.31 | 2.54 | 5.99 | 6.33 | 7.22 |
| ATCGGAAGGTCGAGGTGAGTATAGAGAAAGGGAA | 0.383 | 1.36 | 0.811 | 0.693 | 1.44 | 1.1 | 0.218 | 1.59 | 0.522 |  | 2.14 | 2.75 | 0.14 | 2.25 | 2.28 | 0.964 | 0.543 | 2.38 |  |
